From PubChem BioAssay (NCI)
The panel holds about 79,000 compounds, 15% with a hit somewhere; the sample as a whole holds those more often. Calls of active or inactive are those of the source. Cut-off read from the data, not from the text of the source: active = growth inhibition above about 70%; inactive = the rest.

Assays:
[1] = NCI Yeast Anticancer Drug Screen. Data for the rad50 strain (AID 155);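 note: 0% = growth of vehicle-only cultures of the same strain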; conditions: S. cerevisiae rad50 strain growth inhibition; at 50.0 µM; stronger effect = higher value
Procedure, shortened: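 Relative growth inhibition (compound vs vehicle) was measured in yeast with a defined repair-gene alteration.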

[2] = NCI Yeast Anticancer Drug Screen. Data for the mec2-1 strain (AID 157); conditions: S. cerevisiae mec2-1 strain, at 50.0 µM, stronger effect = higher value
Procedure, shortened: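 Cells of the genetically defined mec2-1 yeast strain are incubated with test compound. Inhibition of growth is calculated against vehicle-treated controls.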

[3] = NCI Yeast Anticancer Drug Screen. Data for the sgs1 mgt1 strain (AID 161);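 note: 0% = growth of cultures given vehicle only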; conditions: S. cerevisiae sgs1 mgt1 strain, at 50.0 µM, stronger effect = higher value
Procedure, shortened: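 Test agents were incubated with a DNA-repair-mutant yeast strain. Growth was then read and compared against vehicle-treated controls.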

[4] = NCI Yeast Anticancer Drug Screen. Data for the cln2 rad14 strain (AID 165);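 note: 0% = growth equal to vehicle treated cultures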; conditions: S. cerevisiae cln2 rad14 strain, at 50.0 µM, stronger effect = higher value
Procedure, shortened: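 The screen exposed genetically defined yeast (cln2 rad14) to test compounds and scored growth inhibition relative to vehicle-treated controls.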

[5] = NCI Yeast Anticancer Drug Screen. Data for the bub3 strain (AID 167); conditions: S. cerevisiae bub3 mutant strain, at 50.0 µM, stronger effect = higher value
Procedure, shortened: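 Screening used yeast with an engineered genetic alteration affecting cell cycle control. Compound-exposed cultures were compared with vehicle cultures, and reduced growth was taken as inhibition.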

[6] = NCI Yeast Anticancer Drug Screen. Data for the mlh1 rad18 strain (AID 175); conditions: S. cerevisiae mlh1 rad18 strain growth inhibition; at 50.0 µM; stronger effect = higher value
Procedure, shortened: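 Compound-treated yeast growth, normalised to vehicle controls. Strain bears defined DNA repair mutations.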

Measured: growth inhibition

CCOC(=O)C/C(C)=N/NS(=O)(=O)c1ccc(NC(C)=O)cc1
inactive: [1] -7.6% | [2] -19.6% | [3] 8.25% | [4] -9.3% | [5] -27.3% | [6] -24.8%

COC(=O)C1(CC(=O)Cc2ccccc2)NC(=S)NC(=O)C1C#N (stereo not given)
inactive: [1] 8.45% | [2] -7.7% | [3] -12.2% | [4] -12.1% | [5] -29.1% | [6] 4.8%

O=CC(O)C(O)C(O)C(O)C(=O)O.O=CC(O)C(O)C(O)C(O)C(=O)O.[NH-]C1CCCCC1[NH-].[Pt+2] (stereo not given)
inactive: [1] -7.65% | [2] -9.8% | [3] 8.2% | [4] 4.25% | [5] 6.35% | [6] -41%

C=CCNC(=S)Nc1cccc(C(C)OC(=O)NC(C)(C)C)c1 (stereo not given)
inactive: [1] 1.2% | [2] 30.9% | [3] 36.2% | [4] -5.8% | [5] 33.8% | [6] 20.6%

O=C(Nc1ccsc1)c1ccccc1
inactive: [1] -10.8% | [2] -8.7% | [3] -19.3% | [4] -58.2% | [5] -27.4% | [6] -3.25%

Cc1cc(C)c(C(=O)c2cccc(Cl)c2)c(C)c1
inactive: [1] -13% | [2] 4.7% | [3] 5.55% | [4] -56.9% | [5] 34.4% | [6] 22%

CCC1CN2CCc3cc(OC)c(OC)cc3C2CC1CCCl (stereo not given)
inactive: [1] -8.6% | [2] 4.05% | [3] -4.5% | [4] -9.7% | [5] -29.9% | [6] -24.7%

Cc1ccc(Nc2ncnc3c2cnn3-c2ccccc2)cc1
inactive: [1] 9.7% | [2] 12.2% | [3] 43.5% | [4] -24.1% | [5] -2.35% | [6] 8.05%

O=C1OC(c2ccc([N+](=O)[O-])cc2)=N/C1=C\c1cccc([N+](=O)[O-])c1
inactive: [1] 23.1% | [2] 20.9% | [3] 36.2% | [4] 38.2% | [5] 22.1% | [6] 52%

OCC1CCN(CCOCc2ccccc2)C1 (stereo not given)
inactive: [1] 9.25% | [2] -0.4% | [3] -2.3% | [4] -32.5% | [5] -7.05% | [6] 7.6%

C=C(C)COCc1ccc(C(C)(C)CC(C)(C)C)cc1
inactive: [1] -14.6% | [2] -10.3% | [3] -9.85% | [4] -23.5% | [5] -15.4% | [6] 1.55%

CN1CCc2c1nc(-c1ccc(Cl)cc1)c1c2N(C)CC1
inactive: [1] 5.15% | [2] 1.5% | [3] 0% | [4] 9% | [5] -9.55% | [6] -7.35%

CC(=O)Nc1ccc(-c2nnc(SCC(=O)Nc3ccccc3)o2)cc1
inactive: [1] 2.3% | [2] 6.8% | [3] -4.95% | [4] -1.8% | [5] -14.6% | [6] -8.55%

CC1CC(=O)CC[C@@H]1OCc1ccccc1 (stereo not given in full)
inactive: [1] 5.95% | [2] -17.4% | [3] -5.05% | [4] 19.9% | [5] -8.95% | [6] 16.7%

CC(=O)C(=Cc1ccc(Cl)c(Cl)c1)C(C)=O
active: [1] 99.5% | [2] 99.7% | [3] 99.7% | [4] 99.6% | [5] 99.5% | [6] 99.5%

COc1ccccc1C1C2=C(COC2=O)Oc2cc3c(cc21)OCO3 (stereo not given)
inactive: [1] -20.8% | [2] -8.25% | [3] -29.1% | [4] 3.75% | [5] 0.4% | [6] -11.9%

Nc1nc(=O)n(CCCOc2cccc(Cl)c2)cc1-c1ccc(Cl)c(Cl)c1
active: [5] 87%
inactive: [1] 52.6% | [2] 49.4% | [3] 52.2% | [4] 68.8% | [6] 51.5%

CC(=O)[C@@]1(O)CC[C@H]2[C@@H]3C[C@H](C)C4=CC(=O)C=C[C@]4(C)[C@@]3(F)[C@@H](O)C[C@@]21C
inactive: [1] -24.1% | [2] 9.65% | [3] -11.1% | [4] -33% | [5] -4.5% | [6] -22.1%

CCOC(=O)CNC(=O)C(CSSCC(NC(=O)OCc1ccccc1)C(=O)OC)NC(=O)C(NC(=O)OCc1ccccc1)C(C)C (stereo not given)
inactive: [1] 7.65% | [2] 21.3% | [3] 14.5% | [4] -1.65% | [5] -11.7% | [6] 56.6%

CCCC(C)C(=O)OC(C)CC(C)C (stereo not given)
inactive: [1] 31% | [2] 15.9% | [3] 21.9% | [4] -0.75% | [5] 20.9% | [6] 15.6%

CCN1c2ccccc2CC(C#N)(CCN(C)C)c2ccccc21 (stereo not given)
inactive: [1] 1.5% | [2] 5.45% | [3] 2.65% | [4] -10.8% | [5] 6.95% | [6] -0.35%

CCC(=O)OCCC(C)C
inactive: [1] 35.4% | [2] 12.2% | [3] 6.85% | [4] -22.1% | [5] 19.9% | [6] 17.4%

O=C1c2cccc3cc([N+](=O)[O-])cc(c23)C(=O)N1C(Cc1ccccc1)c1ccccc1 (stereo not given)
inactive: [1] 4.1% | [2] -6.05% | [3] 16.4% | [4] 15.1% | [5] 10.6% | [6] 19.1%

C/C(CCN(C)C)=N\OC(=O)c1ccccc1
inactive: [1] -12.2% | [2] -25.9% | [3] -33.2% | [4] -6.65% | [5] -6.95% | [6] -26.9%

CCOC(=O)c1sc2c(c1OC(=O)c1ccccc1)c(=O)n(-c1ccccc1)c(=S)n2-c1ccccc1
inactive: [1] 21% | [2] 15.9% | [3] 30.1% | [4] 24.9% | [5] 29.2% | [6] 33.7%

CCCC(CCC)C(=O)O
inactive: [1] -18% | [2] 3.45% | [3] -8.75% | [4] 7.9% | [5] -10.8% | [6] -1.05%

CC1(C)C(=O)C(=Cc2ccco2)C1=O
inactive: [1] -18.9% | [2] 0.85% | [3] -23.4% | [4] 3.2% | [5] -14.2% | [6] 13%

CCCCCCCCCCCCC(N)C(=O)O (stereo not given)
inactive: [1] 3.55% | [2] -9.15% | [3] 28% | [4] -15.8% | [5] 6.7% | [6] -1.3%

N#CCCCCC12C3C(=O)N(c4ccccc4)C(=O)C3ON1O[C@@H]1C(=O)N(c3ccccc3)C(=O)[C@@H]12 (stereo not given in full)
inactive: [1] 43.4% | [2] 19.3% | [3] 26.7% | [4] 49.9% | [5] 33.5% | [6] 44.4%

CC(=O)Nc1ccc(OC2=CCN(C)CC2)cc1
inactive: [1] 0.75% | [2] -16.1% | [3] 8.85% | [4] 12.7% | [5] 11.1% | [6] -64.8%

CCOC(=O)c1nc2ccc(C(F)(F)F)cc2[nH]c1=O
inactive: [1] -23.9% | [2] -14.2% | [3] -17.4% | [4] -47.2% | [5] -11.8% | [6] -10%

CC1(C)OC2COC(c3[nH]nc4c(=O)[nH]c(=O)[nH]c34)C2O1 (stereo not given)
inactive: [1] 1.1% | [2] -5.65% | [3] -26.9% | [4] -20.8% | [5] -64.3% | [6] -5%

ClC[C@H]1C[C@@H]2C[C@@H]1[C@H]1O[C@@H]21
inactive: [1] -7.4% | [2] -21.6% | [3] -11.2% | [4] -5.35% | [5] -9.6% | [6] 10.8%

O=C1CSC(c2ccc([N+](=O)[O-])cc2)N1c1nncs1 (stereo not given)
inactive: [1] -10.9% | [2] -6.8% | [3] 7.25% | [4] -2.65% | [5] -8.7% | [6] 0.55%

CC(C)(C=O)OC(=O)c1cc([N+](=O)[O-])cc([N+](=O)[O-])c1
inactive: [1] 7.2% | [2] -14.2% | [3] 27.4% | [4] 29.8% | [5] -8% | [6] 1.6%

O=C(Nc1cccc([N+](=O)[O-])c1)Oc1ccc(-c2ccccc2)cc1
inactive: [1] 17.9% | [2] 36.2% | [3] 18.5% | [4] -3.75% | [5] 57.7% | [6] 25.4%

O=C1/C(=C/c2ccc(O)cc2)CCC/C1=C\c1ccc(O)cc1
inactive: [1] 3.9% | [2] 1.85% | [3] 5.2% | [4] 23.1% | [5] -7.05% | [6] 1.45%

CCN(CC)C(=S)Nc1ccc(-c2cc3ccc(O)cc3oc2=O)cc1
inactive: [1] -6.95% | [2] 11.6% | [3] -5.45% | [4] 32.9% | [5] 18.2% | [6] 6.15%

O=c1oc(=O)c2c1ccc1c2cc2ccc3cccc4ccc1c2c34
inactive: [1] -17.9% | [2] -10.4% | [3] -8.2% | [4] -35.1% | [5] -11.2% | [6] -11.1%

CC(=O)OC1OC(COC(=O)c2ccccc2)C(OC(=O)c2ccccc2)C1OC(=O)c1ccccc1 (stereo not given)
inactive: [1] -60.6% | [2] -12.8% | [3] -13.2% | [4] -33.9% | [5] -0.65% | [6] 2.95%
